Measurements taken from PubChem BioAssay AID1159580 (chemical genetic matrix, 2015).
Out of some 5,500 compounds screened, about 2,000 (36%) were called active. Another 18% or so got no clear call; they are omitted. Cut-off read from the data, not from the text of the source: active = normalized growth mostly below about 0.91 (no sharp cut-off); inconclusive = no clear call, values can overlap the other calls; inactive = mostly above about 0.92. The list shows a part of the results.

Assay: chemical genetic growth profiling, strain panel (AID 1159580);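 note: tested at 20 µM; growth read once vehicle control cultures reached saturation at 30 °C; 1 = growth at the plate median or of vehicle wells; lower values mean less growth of the strain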
Settings: S. cerevisiae deletion strains, growth OD

Measured: normalized growth

C=CCS(=O)C[C@H](N)C(=O)O (some centres undefined)
inactive: locus YAL021C, strain ccr4, active compounds read low 1 | locus YAL026C, strain drs2, active compounds read low 1 | locus YAL030W, strain snc1, active compounds read low 0.982 | locus YBL061C, strain skt5, active compounds read low 1 | locus YBR009C, strain hhf1, active compounds read low 1 | locus YBR023C, strain chs3, active compounds read low 1 | locus YBR171W, strain sec66, active compounds read low 0.982 | locus YBR231C, strain swc5, active compounds read low 0.981 | locus YBR279W, strain paf1, active compounds read low 0.999 | locus YCL011C, strain gbp2, active compounds read low 0.992 | locus YCL016C, strain dcc1, active compounds read low 1.02 | locus YCL069W, strain vba3, active compounds read low 0.984 | locus YCR088W, strain abp1, active compounds read low 0.986 | locus YDL005C, strain med2, active compounds read low 1 | locus YDL040C, strain nat1, active compounds read low 1.01 | locus YDR001C, strain nth1, active compounds read low 1 | locus YDR069C, strain doa4, active compounds read low 0.985 | locus YDR137W, strain rgp1, active compounds read low 0.97 | locus YDR159W, strain sac3, active compounds read low 0.996 | locus YDR195W, strain ref2 0.986 | locus YDR297W, strain sur2, active compounds read low 1 | locus YDR334W, strain swr1, active compounds read low 1.01 | locus YDR335W, strain msn5, active compounds read low 0.991 | locus YDR392W, strain spt3, active compounds read low 0.979 | locus YEL003W, strain gim4, active compounds read low 1 | locus YEL037C, strain rad23, active compounds read low 1.01 | locus YEL061C, strain CIN8 (second series), active compounds read low 1.01 | locus YER015W, strain faa2, active compounds read low 1 | locus YER016W, strain bim1, active compounds read low 0.982 | locus YER111C, strain swi4, active compounds read low 1.01 | locus YER155C, strain BEM2 (second series), active compounds read low 0.961 | locus YFR010W, strain ubp6, active compounds read low 0.998 | locus YGL167C, strain pmr1, active compounds read low 0.997 | locus YGL173C, strain kem1, active compounds read low 0.999 | locus YGL227W, strain vid30, active compounds read low 0.969 | locus YGL240W, strain doc1, active compounds read low 0.994 | locus YGL253W, strain hxk2, active compounds read low 1 | locus YHR013C, strain ard1, active compounds read low 0.981 | locus YHR027C, strain rpn1, active compounds read low 0.994 | locus YHR030C, strain SLT2, active compounds read low 1.02 | locus YHR079C, strain IRE1, active compounds read low 1.01 | locus YHR142W, strain chs7, active compounds read low 1.02 | locus YJL092W, strain hpr5, active compounds read low 0.999 | locus YJL095W, strain BCK1 (second series), active compounds read low 0.998 | locus YJL095W, strain BCK1, active compounds read low 1.03 | locus YJL115W, strain asf1, active compounds read low 0.992 | locus YJL129C, strain trk1, active compounds read low 0.997 | locus YJL154C, strain vps35, active compounds read low 0.995 | locus YJL164C, strain tpk1, active compounds read low 0.997 | locus YJL166W, strain qcr8, active compounds read low 0.991 | locus YJL187C, strain SWE1, active compounds read low 0.998 | locus YJR066W, strain TOR1, active compounds read low 0.952 | locus YKL160W, strain elf1, active compounds read low 1 | locus YKR026C, strain gcn3, active compounds read low 0.984 | locus YKR091W, strain srl3, active compounds read low 0.986 | locus YLL001W, strain dnm1, active compounds read low 1.01 | locus YLL026W, active compounds read low 0.994 | locus YLL041C, strain sdh2, active compounds read low 0.995 | locus YLR027C, strain aat2, active compounds read low 1 | locus YLR113W, strain HOG1, active compounds read low 1.02 | locus YLR221C, strain rsa3, active compounds read low 1 | locus YLR258W, strain gsy2, active compounds read low 0.987 | locus YLR262C, strain YPT6 (second series), active compounds read low 0.987 | locus YLR320W, strain mms22, active compounds read low 1 | locus YLR342W, strain FKS1, active compounds read low 0.996 | locus YLR357W, strain rsc2, active compounds read low 0.961 | locus YLR370C, strain arc18, active compounds read low 0.995 | locus YLR384C, strain iki3, active compounds read low 0.994 | locus YML120C, strain ndi1, active compounds read low 0.992 | locus YMR058W, strain fet3, active compounds read low 0.998 | locus YMR125W, strain sto1, active compounds read low 0.991 | locus YMR129W, active compounds read low 0.976 | locus YMR205C, strain PFK2, active compounds read low 1.01 | locus YMR231W, strain pep5, active compounds read low 0.998 | locus YNL071W, strain lat1, active compounds read low 0.988 | locus YNL183C, strain NPR1, active compounds read low 0.971 | locus YNL209W, strain ssb2, active compounds read low 0.985 | locus YNL248C, strain rpa49, active compounds read low 1 | locus YNL322C, strain KRE1 (second series), active compounds read low 0.98 | locus YNR049C, strain mso1, active compounds read low 0.997 | locus YOR001W, strain rrp6, active compounds read low 1.01 | locus YOR070C, strain gyp1, active compounds read low 1 | locus YOR080W, strain dia2, active compounds read low 1.01 | locus YOR083W, strain WHI5, active compounds read low 0.962 | locus YOR106W, strain vam3, active compounds read low 1 | locus YOR231W, strain MKK1, active compounds read low 1.01 | locus YOR265W, strain rbl2, active compounds read low 1.01 | locus YOR270C, strain vph1, active compounds read low 1.02 | locus YOR290C, strain snf2, active compounds read low 1 | locus YPL051W, strain arl3, active compounds read low 0.983 | locus YPL078C, strain atp4, active compounds read low 1.02 | locus YPL106C, strain sse1, active compounds read low 0.929 | locus YPL240C, strain hsp82, active compounds read low 0.983 | locus YPL256C, strain CLN2, active compounds read low 1.02
